# According to PubChem BioAssay:
# For part of these data: Entries with a potency or affinity are not part of this list. Activity calls are given as the source filed them.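 Rule for the calls, unless noted: active = fitted half-maximal concentration within the tested range, moderate curve steepness, significant signal drop, and little compound fluorescence or bead-linkage interference; inactive = the rest.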
# How the values were obtained:
# [1] = molecular target: Cell division control protein 42 homolog (Homo sapiens) (UniProt P60953); test: inhibition of fluorescent GTP binding to constitutively active Cdc42 – biochemical, multiplex bead flow cytometry, Bodipy-FL-GTP, dose response (AID 1333;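 active = fitted half-maximal concentration within the tested dose range, moderate curve steepness, a statistically real signal drop, and little compound fluorescence or tag-binding interference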)
# Sequence of Cell division control protein 42 homolog (Homo sapiens) (P60953 whole entry, looked up): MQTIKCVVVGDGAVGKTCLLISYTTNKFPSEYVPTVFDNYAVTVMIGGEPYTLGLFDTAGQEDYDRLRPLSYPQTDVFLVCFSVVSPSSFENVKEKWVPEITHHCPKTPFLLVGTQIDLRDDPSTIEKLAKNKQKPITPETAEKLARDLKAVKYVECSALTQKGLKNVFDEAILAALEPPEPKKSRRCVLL
# [2] = molecular target: Cell division control protein 42 homolog (Homo sapiens) (UniProt P60953); test: inhibition of fluorescent GTP binding to wildtype Cdc42 – biochemical, multiplex bead flow cytometry, Bodipy-FL-GTP, dose response (AID 1334); conditions: bead-based flow cytometry, Bodipy-FL-GTP binding to GST-Cdc42; at 100 µM (top of the series) unless noted
# [3] = molecular target: GTPase HRas (Homo sapiens) (UniProt P01112); test: Ras wt fluorescent GTP loading blockade – biochemical, wildtype, multiplex bead flow cytometry, dose response (AID 1335;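 active = fitted half-maximal concentration within 10 nM to 100 µM, steepness 0.5 to 2, significant signal drop, low assay interference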); conditions: bead-based flow cytometry, Bodipy-GTP binding to GST-Ras; at 100 µM (top of the series) unless noted
# Sequence of GTPase HRas (Homo sapiens) (P01112 whole entry, looked up): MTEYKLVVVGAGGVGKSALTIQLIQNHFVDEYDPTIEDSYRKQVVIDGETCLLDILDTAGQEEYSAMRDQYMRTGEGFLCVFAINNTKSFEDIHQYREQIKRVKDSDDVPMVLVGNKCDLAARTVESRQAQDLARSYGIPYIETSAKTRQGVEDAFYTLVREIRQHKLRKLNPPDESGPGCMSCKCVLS
# [4] = system: Ras-related protein Rab-7a (dog), GTP binding; test: blockers of fluorescent GTP binding to Rab7 – biochemical, wildtype, multiplex bead flow cytometry, dose response (AID 1336; call rule not given here)
# [5] = molecular target: Ras-related C3 botulinum toxin substrate 1 (Homo sapiens) (UniProt P63000); test: inhibition of wildtype Rac1 nucleotide loading – biochemical, multiplex bead flow cytometry, dose response (AID 1340;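 active = dose curve with midpoint inside tested range, moderate steepness, plateau gap beyond fit error, low compound glow and bead-link interference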); conditions: GST-Rac1 beads, Bodipy-FL-GTP binding; at 100 µM (top of the series) unless noted
# [6] = molecular target: GTPase HRas (Homo sapiens) (UniProt P01112); test: blockade of GTP loading onto mutant Ras – biochemical, activated mutant, multiplex bead flow cytometry, dose response (AID 1341;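 active = dose-response curve with midpoint inside the tested range, moderate steepness, significant amplitude and little compound fluorescence or bead-attachment interference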;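 note: GST-tagged constitutively activated Ras mutant immobilized on beads and multiplexed with other GTPases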)
Structure (SMILES),outcome [1],"fluorescence, percent of control (lower = inhibition) [2] [%]","GTP binding, percent of control [3] [%]",outcome [4],"GTP binding signal, raw median fluorescence (lower = inhibition) (MCF (arbitrary fluorescence units)) [5]",outcome [6]
Cc1c(CCC(=O)O)c(=O)oc2cc3occ(-c4ccc(F)cc4)c3cc12,inactive,29.1,72.6,inactive,160,inactive
Cc1cc(C(=O)O)sc1CNc1ccc(Cl)cc1,inactive,63.1,88.6,inactive,34.7,inactive
O=C(NCc1ccc(F)cc1)C(c1ccccc1)N(CC1CCCO1)C(=O)Cn1nnc2ccccc21 (stereo not given),inactive,53.6,70.1,inactive,0,inactive
COc1ccc(C(=O)Nc2nc3ccccc3[nH]2)cc1S(=O)(=O)N1CCOCC1,inactive,32.9,73.9,inactive,197,inactive
COc1ccc(CN2C(=O)/C(=C/c3ccc(-c4ccc(Cl)c(C(=O)O)c4)o3)SC2=S)cc1,inactive,32.2,56,inactive,142,inactive
Cc1ccc(Nc2c(F)c(F)c(F)c(F)c2C(=O)O)cc1,inactive,84.8,106,inactive,74,inactive
COc1cccc(OCc2ccccc2Br)c1C(=O)O,inactive,51.9,206,inactive,46.4,inactive
COc1ccc(-c2cc(C(F)(F)F)c3c(n2)sc2c(O)cc(=O)[nH]c23)c(OC)c1,inactive,38.1,76.3,inactive,162,inactive
O=S(=O)(Nc1cc(Sc2ncn[nH]2)c(O)c2ccccc12)c1ccccc1,inactive,31.4,71.9,inactive,155,inactive
CS(=O)(=O)Nc1ccc(Br)cc1C(=O)c1ccccc1,inactive,46.4,59,inactive,205,inactive
O=C(Nc1nccs1)c1ccc(-c2cccc([N+](=O)[O-])c2)o1,inactive,31.6,72.4,inactive,181,inactive
CCN(CC)c1ccc(/C=c2\sc3nnc(-c4ccccc4Cl)n3c2=O)cc1,inactive,117,128,inactive,225,inactive
CCCC(=O)c1ccc(N2CCOCC2)c(F)c1,inactive,48.4,65.7,inactive,212,inactive
COc1ccc(/C=N/Nc2ncnc3sc4c(c23)CCCC4)cc1O,inactive,30.6,42.8,inactive,112,inactive
COc1cc(N2CCCC2)c(OC)cc1/C=C(/C#N)c1cccc(Br)c1,inactive,103,110,inactive,228,inactive
Cc1nc2ccc(-c3nc4ccc(N)cc4[nH]3)cc2[nH]1,inactive,35.3,79.9,inactive,210,inactive
O=C(O)c1cc(Sc2ccc(F)cc2)nc2ccccc12,inactive,59.8,86,inactive,30.2,inactive
COc1cccc(N2CCN(C(=O)CCCCCNc3nc(=S)[nH]c4ccccc34)CC2)c1,inactive,38.1,79.5,inactive,264,inactive
N#C/C(=C\c1ccc(-c2ccc(C(=O)O)cc2)o1)c1nc2ccccc2[nH]1,inactive,168,221,inactive,144,inactive
COc1ccc2c3c(cccc13)C(=O)N(O)C2=O,inactive,30.1,69.8,inactive,145,inactive
O=c1c(/C=N/Nc2ccccc2)c(Sc2nnnn2-c2ccccc2)nc2ccccn12,inactive,107,114,inactive,308,inactive
Cc1noc(C)c1COc1cccc(C(=O)NCc2ccccc2Cl)c1,inactive,91.7,163,inactive,186,inactive
Cc1ccc(C(C)C)c(OCCn2cc(C(=O)O)c3ccccc32)c1,inactive,66.7,86.3,inactive,44.5,inactive
COc1ccc(-c2csc(NC(=O)Cc3cccc4ccccc34)c2C(=O)O)cc1,inactive,27.2,66.7,inactive,187,inactive
COc1cccc(-n2nc3c(=S)[nH]nc(C)c3c2C)c1,inactive,50.1,63.5,inactive,199,inactive
Oc1c(CN2CCOCC2)ccc2ccccc12,inactive,36.2,84.5,inactive,250,inactive
O=C(C[n+]1cccc(CNC(=O)c2ccc(OC(F)F)cc2)c1)Nc1ccccc1Cl,inactive,51.9,60.5,inactive,203,inactive
Cc1ccc(NC(=S)Nc2ccc3nc(-c4ccccn4)c(-c4ccccn4)nc3c2)cc1C,inactive,53.7,69,inactive,0,inactive

Structure (SMILES),outcome [1],"fluorescence, percent of control (lower = inhibition) [2] [%]","GTP binding, percent of control [3] [%]",outcome [4],"GTP binding signal, raw median fluorescence (lower = inhibition) (MCF (arbitrary fluorescence units)) [5]",outcome [6]
Nc1c(S(=O)(=O)c2ccccc2)c2nc3ccccc3nc2n1/N=C/c1cccc(O)c1,inactive,91.2,81.1,inactive,105,inactive
COc1ccccc1OCCn1cc(C(=O)O)c2ccccc21,inactive,102,139,inactive,87.3,inactive
O=C(O)c1cc2ccccc2nc1OCCc1ccccc1,inactive,55.8,222,inactive,50.3,inactive
CCC(C)NC(=O)CSc1nc2n[nH]c(C)c2c(=N)n1-c1ccc(OC)cc1 (stereo not given),inactive,36,48.9,inactive,111,inactive
COc1ccc(S(=O)(=O)n2oc(=O)cc2-c2ccccc2)cc1,inactive,42.2,90.8,inactive,248,inactive
Cc1ccc(-n2c(=O)[nH]c3c(oc4ccccc43)c2=O)cc1,inactive,34.8,78.7,inactive,332,inactive
Cc1cc(C)c2sc(N(CCN(C)C)C(=O)c3cc(Cl)sc3Cl)nc2c1,inactive,33.6,78.8,inactive,283,inactive
O=C(COc1ccccc1/C=C\c1[nH]c(=O)[nH]c(=O)c1[N+](=O)[O-])Nc1ccccc1,inactive,29.1,77.1,inactive,191,inactive
COc1cc2nc(/C=C/c3ccc(N(C)C)cc3)sc2cc1SC,inactive,121,122,inactive,238,inactive
Cc1ccc(OCCn2c(SCC(=O)O)nc3ccccc32)cc1,inactive,59,86.2,inactive,35.2,inactive
COC(=O)COc1ccc(/C=N/NC(=O)c2ccc(N(Cc3ccccc3)S(C)(=O)=O)cc2)cc1,inactive,39.7,55.5,inactive,124,inactive
COCCNC(=O)c1cnn2c(C(F)F)cc(-c3ccccc3)nc12,inactive,40,85.2,inactive,204,inactive
COc1cc(/C=N/NC(=O)C(Cc2c[nH]c3ccccc23)NC(=O)OCc2ccccc2)cc([N+](=O)[O-])c1O (stereo not given),inactive,29.6,74,inactive,208,inactive
CNC(=O)C(C)NS(=O)(=O)c1ccc(F)cc1 (stereo not given),inactive,50.9,66.5,inactive,236,inactive
Cc1ccc(NC(=O)CS(=O)(=O)c2c[nH]c3ccccc23)c(C)c1,inactive,46,62.9,inactive,184,inactive
Cc1ccc(C)c(OCc2ccc(C(=O)O)o2)c1,inactive,63.2,87.7,inactive,39.9,inactive
Oc1c(C=Nc2cccc3cccnc23)sc2ccccc12,inactive,93.4,177,inactive,199,inactive
CCCCn1c(O)c(N=NC(=O)c2ccccc2NS(=O)(=O)c2cccs2)c2ccccc21,inactive,37.3,87.8,inactive,280,inactive
NC1=NC(=O)/C(=C/c2cn(CCC(=O)O)nc2-c2ccc(Cl)cc2)S1,inactive,18.2,42.4,inactive,65.5,inactive
Cc1ccc([N+](=O)[O-])cc1-c1ccc(/C=C(\C#N)c2[nH]nc(N)c2C#N)o1,inactive,32.4,72.8,inactive,221,inactive
CCOc1cc(/C=C2\SC(=O)N=C2N)ccc1O,inactive,40.7,81,inactive,174,inactive
O=c1[nH]c(N/N=C\c2ccc3c(c2)OCO3)nc2ccccc12,inactive,80.8,118,inactive,202,inactive
O=C(O)c1cn(CCOc2ccc(Cl)cc2)c2ccccc12,inactive,59.9,83.2,inactive,36.5,inactive
O=C1c2oc3ccc(Br)cc3c(=O)c2C(c2cccc(F)c2)N1CCO (stereo not given),inactive,36.4,81.2,inactive,276,inactive
O=C(NC1CCCCC1)c1noc2c1CCCCC2,inactive,34.3,80.9,inactive,252,inactive
Nc1c(S(=O)(=O)c2ccccc2)c2nc3ccccc3nc2n1C1CC1,inactive,33.3,80,inactive,196,inactive
Cc1sc2ncnc(N/N=C/c3ccc(O)cc3)c2c1C,inactive,27.2,64.8,inactive,312,inactive
